# Assay results from PubChem BioAssay AID652208 (Broad Institute, 2013).
# Entries with a potency or affinity are not part of this list. A number with no mark means an inactive call.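 How the source made its calls: active means Loss of cell signal with fitted half-effect dose at or below twice the top valid tested dose; inconclusive means Poor fit, or flat fit from -70 to -30 percent; inactive means Half-effect above limit, rising signal, or flat within 30 percent.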
# Test: viability loss in HEK293T cells – cell-based, cherry-picks, cytotoxicity control for HIV Vif inhibitor project, dose response (AID 652208);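 further: 0% = median neutral control wells and -100% = median staurosporine control wells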
# Conditions: CellTiter-Glo luminescence, 24 h; series mostly up to 26 µM; activity change, negative = cytotoxicity: at the top concentration
row,SMILES,"activity change, negative = cytotoxicity [%]"
1,COc1ccc(CN(CC(=O)NC2CCCC2)C(=O)CN2C(=O)COc3ccccc32)cc1,3.38
2,COc1ccc(CN2C3CCC2CC(NC(=O)c2cc(OC)c(OC)c(OC)c2)C3)cc1 (stereo not drawn),-11.2
3,CN(C)c1ccc(C(=O)c2ccc(N(C)C)c3ccccc23)cc1,-15.2
4,CCN1C(=O)NC(c2ccccc2)C1=O (stereo not drawn),1.17
5,CCOc1ccc(S(=O)(=O)NCc2ccccn2)cc1NC(=O)c1ccccc1,-22.6
6,Cc1ccc2c(COC(=O)c3ccccc3OC(F)F)cc(=O)oc2c1,-30.2
7,CCC1(CC)NC(=O)N(CC(=O)Nc2ccc(OCc3ccccc3)cc2)C1=O,-11.7
8,COc1ccc(NC(=O)C2(C)Cc3c(-c4cccc(NC(C)=O)c4)ccnc3O2)cn1 (stereo not drawn),-11.7
9,CCN(CC)c1ccc2cc(-c3nnc(-c4ccccc4)o3)c(=O)oc2c1,-15.4
10,O=C(Cn1c(=O)oc2cc(S(=O)(=O)N3CCCCC3)ccc21)N1CCc2ccccc21,-4.05
11,O=C(CCCOc1ccc(Br)cc1)NNC(=O)c1ccncc1,5.12
12,CCOc1nc(N2CCCCC2)nc(-n2cc(-c3ccccc3)nn2)n1,-12.5
13,O=C(Nc1ccc2c(c1)nc1n2CCOC1)c1ccccc1,-17.4
14,CCCn1nnc(NC(=O)C(c2ccccc2)c2ccccc2)n1,-16.2
15,O=C(Nc1cccc(-c2cc3ccccc3oc2=O)c1)c1ccc(Br)o1,2.79
16,CC(C)C(c1nnnn1CC1CCCO1)N1CCN(C2CCCC2)CC1 (stereo not drawn),-1.94
17,COc1cc(C(=O)NCCc2cn3ccc(C)cc3n2)cc(OC)c1OC,4.46
18,CN(C)C(=O)c1cc(Br)ccc1Cl,10.3
19,O=C(C1COc2ccccc2O1)N1CCN(Cc2ccc3c(c2)OCO3)CC1 (stereo not drawn),-3.74

row,SMILES,"activity change, negative = cytotoxicity [%]"
1,Cc1nc(-c2ccccc2OC(F)(F)F)[nH]c(=O)c1Cl,0.156
2,COC(=O)c1cc(Cl)c(NC(=O)c2cc3ccccc3o2)cc1OC,8.12
3,COc1cc(-c2cnc3c(NC=O)cc(-c4cccc(NC(C)=O)c4)cn23)cc(OC)c1OC,-21.3
4,N#Cc1c(C(F)(F)F)cc(-c2ccco2)nc1SCc1ccncc1,-16.7
5,Cc1cc(C)c2nc3sc(C(=O)N4CCOCC4)c(N)c3cc2c1,-9.92
6,O=C(CCc1ccccc1)Nc1ccccc1,5.54
7,COc1ccc(-c2csc(-c3cccnc3)n2)cc1C,-6.7
8,O=C(c1cc(COc2cccc3cccnc23)on1)N1CCC[C@H]1CO,15.7
9,COC(=O)c1sc(-c2ccc(Cl)cc2)cc1NC(=O)CSCC(=O)O,-1.52
10,CCN1c2ccccc2NC2C1C(C(C)=O)C(=O)N2c1ccc(Cl)cc1 (stereo not drawn),-15.2
11,CCOc1ccc2c(C)c(C(=O)O)oc2c1OCC,0.912
12,CNC(=O)COc1ccccc1C(=O)Nc1ccc2c(c1)oc1ccccc12,-10.8
13,O=C(Nc1nn[nH]n1)c1cc(-c2ccc(Cl)c(Cl)c2Cl)nc2ccccc12,6.49
14,Cc1cc(NS(=O)(=O)c2ccc(NC(=O)c3ccc(Cl)cc3Cl)cc2)no1,0.157
15,CC(=O)Nc1ccc(-c2ccnc3c2CC(C(=O)NCc2ccccc2)O3)cc1 (stereo not drawn),-9.05
16,CCOc1ccc(CC(=O)Nc2sc(Cc3ccccc3)c(C)c2C(N)=O)cc1OCC,-5.74
17,N#Cc1c(-c2ccccc2)cc(C2CC2)nc1SCC(=O)c1cccs1,2.29
18,COc1ccc(Br)cc1C(=O)Nc1ccc(N2CCCC2)cc1,-15.1
19,O=C(O)/C=C/C(=O)Nc1cccc(C(F)(F)F)c1,3.54
